Screens from PubChem BioAssay.
Rows were chosen to be rich in hits. Some 12% of all compounds tested hit in one or more screens of this group.
HP1b chromo inh: blocks HP1-beta chromodomain binding to methylated histone tails. actives 0.56% (n = 390,000). P83916. Potency, µM (titrated, usually from 114 µM), for the others: top-dose activity change, negative = inhibition, most hits filed as inhibitors. AlphaScreen HP1-beta / biotin-H3K9me3 peptide binding; also: nearly all actives have a fitted effect of over 70% in size
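Compound inhibition of the preformed complex between 50 nM HP1-beta and 50 nM biotinylated H3K9me3 peptide was read by AlphaScreen. Buffer was PBS pH 7.4 with 0.01% Tween-20. Incubations ran 30 min at room temperature, with 10 ug/mL donor/acceptor beads.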
BAZ2B block: blocks human BAZ2B. Q9UIF8. AlphaScreen BAZ2B-H3K14Ac peptide displacement. Potency, µM (series often up to 114 µM), inactives show at the highest dose activity change, negative = inhibition, most hits filed as inhibitors. actives 4.4% (n = 360,000). AID 504333; also: % is scaled to controls: 0 for no effect and ±100 for the full control effect; nearly all actives have a fitted effect of over 60% in size
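Multi-concentration screen (max 110 uM) measuring displacement of acetylated histone H3 peptide from BAZ2B by AlphaScreen, using 50 nM protein, 50 nM peptide and 10 ug/mL streptavidin donor plus Ni-chelate acceptor beads.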
Sfp inh: inhibitors of Bacillus subtilis Sfp phosphopantetheinyl transferase. Potency, µM, inactives show largest response in the series, negative = inhibition, usual class: inhibitors. actives 3.5% (n = 310,000). Biochemical Sfp PPTase activity, qHTS;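 also: the enzyme is Sfp with the accession as filed and its product quenches rhodamine fluorescence; 0% = enzyme reaction without inhibitor and -100% = no enzyme wells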
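Fluorescence-quenching assay: 15 nM Sfp-PPTase preincubated 15 min at room temperature with compound, then 5 uM rhodamine-CoA and 12.5 uM BHQ-2-labelled YbbR peptide added. Fluorescence (ex 525/em 598 nm) read at start and after 30 min; difference gives rate.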
G9a block: inhibitors of human histone lysine methyltransferase G9a | Potency, µM (highest dose often 102 µM), for the others: top-dose activity, negative = inhibition, usual class: inhibitors | Q96KQ7 | G9a H3K9 monomethylation, AlphaScreen, 2 h | actives 8.8% (n = 350,000); also: % is scaled to controls: 0 for no effect and ±100 for the full control effect; nearly all actives have a fitted effect of over 75% in size
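Signal arises when biotinylated H3K9 peptide, once monomethylated, bridges streptavidin donor and antibody-captured acceptor beads. Enzyme at 20 nM was preincubated 15 min with test compounds; peptide 500 nM and SAM 20 uM then reacted for 2 h.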
L3MBTL1 block: L3MBTL1 (human) inhibition; AlphaScreen L3MBTL1–H3K9me1 peptide binding; actives 0.66% (n = 230,000); Potency, µM (doses to about 57.1 µM), for inactives: at the top dose activity, negative = inhibition, most hits filed as inhibitors; AID 485360; Q9Y468; also: % is scaled to controls: 0 for no effect and ±100 for the full control effect; nearly all actives have a fitted effect of over 60% in size
Target sequence (Q9Y468 whole entry, looked up): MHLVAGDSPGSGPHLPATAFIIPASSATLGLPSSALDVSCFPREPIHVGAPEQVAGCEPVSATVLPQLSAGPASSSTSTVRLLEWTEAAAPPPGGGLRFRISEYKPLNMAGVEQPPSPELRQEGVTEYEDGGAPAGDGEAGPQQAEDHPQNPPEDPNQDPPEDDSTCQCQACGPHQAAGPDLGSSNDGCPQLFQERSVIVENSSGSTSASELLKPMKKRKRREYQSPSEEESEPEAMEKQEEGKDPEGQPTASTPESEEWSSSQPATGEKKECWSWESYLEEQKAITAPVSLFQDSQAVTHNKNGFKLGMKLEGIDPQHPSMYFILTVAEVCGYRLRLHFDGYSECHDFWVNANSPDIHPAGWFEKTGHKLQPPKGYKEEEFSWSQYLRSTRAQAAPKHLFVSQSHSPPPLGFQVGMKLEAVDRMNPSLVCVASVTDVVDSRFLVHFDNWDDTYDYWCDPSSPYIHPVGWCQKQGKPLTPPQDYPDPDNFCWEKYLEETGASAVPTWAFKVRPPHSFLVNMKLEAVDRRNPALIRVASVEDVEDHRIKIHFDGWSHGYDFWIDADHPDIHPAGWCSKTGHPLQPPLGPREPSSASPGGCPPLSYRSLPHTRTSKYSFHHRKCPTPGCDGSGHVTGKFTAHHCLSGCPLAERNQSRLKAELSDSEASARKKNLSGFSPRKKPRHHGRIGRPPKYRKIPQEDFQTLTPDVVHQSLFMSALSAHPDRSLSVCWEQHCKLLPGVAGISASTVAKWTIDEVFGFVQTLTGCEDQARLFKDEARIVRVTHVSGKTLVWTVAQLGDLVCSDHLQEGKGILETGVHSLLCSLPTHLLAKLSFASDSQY
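L3MBTL1 (50 nM) pre-complexed 30 min with biotinylated H3(1-15)K9me1 peptide (75 nM), then compounds added for 30 min at room temperature; AlphaScreen streptavidin donor/nickel chelate acceptor beads (10 ug/mL final) read after 30 min dark incubation.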
JMJD2A Tudor inh: JMJD2A Tudor domain (human) inhibition | AlphaScreen JMJD2A-Tudor / H3K4me3 peptide binding | Potency, µM (titrated, usually from 114 µM), without a hit: top-dose activity change, negative = inhibition, actives largely listed as inhibitors | actives 4.4% (n = 390,000); also: % is scaled to controls: 0 for no effect and ±100 for the full control effect; nearly all actives have a fitted effect of over 50% in size
* = called active by the depositor; [ ] = remark or other dose. Calls follow the shape of the dose curve; as a rule, active = well fitted curve in the direction sought with a large enough effect; inconclusive = small, poorly fitted or top-dose-only effect, or another doubt; inactive = no such curve, though single readings can be large; an effect the other way counts as inactive or inconclusive. Potency is read from the fitted curve at half-maximal effect.

What do the screens show for `NC(=O)c1c(NC(=O)CN2CCOCC2)sc2c1CCC2`?
HP1b chromo inh: 42%; Sfp inh: -15%; G9a block: 25µM*; L3MBTL1 block: -5%; JMJD2A Tudor inh: -15%

Results for CCCC(C)C(=O)Nc1ccc(S(=O)(=O)Nc2nccs2)cc1 (stereo unspecified) ?
HP1b chromo inh: 40%; BAZ2B block: 50µM*; Sfp inh: -22%; L3MBTL1 block: 15%; JMJD2A Tudor inh: -14%

Results for COc1cc(-c2cc(-c3ccccc3)nc(SCC(=O)O)c2C#N)cc(OC)c1OC ?
HP1b chromo inh: -18%; BAZ2B block: 0%; Sfp inh: -18%; G9a block: 50µM*; JMJD2A Tudor inh: -8%

Results for COC(=O)CC1=NN(c2ccccc2)C(=O)/C1=C\c1ccc(OC)cc1 ?
HP1b chromo inh: -10%; BAZ2B block: inconclusive; Sfp inh: 8%; G9a block: 20µM*; L3MBTL1 block: -15%; JMJD2A Tudor inh: -30%

How did COc1cc(CN(C(=O)c2ccccc2)c2ccccn2)cc(OC)c1OC do in these assays?
HP1b chromo inh: 27%; BAZ2B block: -7%; G9a block: 1%[59 µM]; JMJD2A Tudor inh: -10%

What do the screens show for `CN(Cc1ccccc1)C1=CC(=[N+]2CCCC2)CC(C)(C)C1`?
HP1b chromo inh: inconclusive; BAZ2B block: 3%; Sfp inh: -1%; G9a block: inconclusive; JMJD2A Tudor inh: 8.9µM*

What do the screens show for `C/C=C/Cn1c(Br)nc2c1c(=O)n(C)c(=O)n2C`?
HP1b chromo inh: 30%; BAZ2B block: 7%; Sfp inh: 7%; G9a block: -10%[12.7 µM]; JMJD2A Tudor inh: -9%

What do the screens show for `COc1ccccc1OCCNC(=O)C(CCSC)NC(=O)c1ccccc1Cl` (stereo unspecified)?
HP1b chromo inh: 14%; BAZ2B block: -6%; G9a block: 1%[0.501 µM]; L3MBTL1 block: -8%; JMJD2A Tudor inh: -23%

What do the screens show for `CC(=O)c1cccc(NC(=O)c2c(-c3ccccc3)c(-c3ccccc3)nn(C)c2=O)c1`?
HP1b chromo inh: 26%; BAZ2B block: -26%; G9a block: -21%[59 µM]; JMJD2A Tudor inh: -19%

What do the screens show for `Cn1c(=O)c(-c2cccs2)nc2cnc(OCc3ccccc3)nc21`?
Sfp inh: 7%; G9a block: -4%[0.501 µM]

Results for O=C(NCc1ccccc1)c1cccc(NC(=O)c2ccco2)c1 ?
HP1b chromo inh: 3%; BAZ2B block: 8%; Sfp inh: -9%; G9a block: -23%; L3MBTL1 block: -3%; JMJD2A Tudor inh: -16%

Results for CC(C)(C)OC(=O)NS(=O)(=O)NCc1ccco1 ?
HP1b chromo inh: 21%; Sfp inh: 6%; JMJD2A Tudor inh: -19%

What do the screens show for `O=c1c2oc3ccccc3c2n(Cc2cccc(F)c2)c(=O)n1Cc1ccc2c(c1)OCO2`?
HP1b chromo inh: 23%; BAZ2B block: -13%; G9a block: -6%[59 µM]; JMJD2A Tudor inh: -7%

What do the screens show for `[O-]/C(=C(\C(=S)NCc1ccccc1)[n+]1ccccc1)c1ccc(Cl)cc1`?
HP1b chromo inh: inconclusive; BAZ2B block: -36%; Sfp inh: -55%; G9a block: 22µM*; L3MBTL1 block: -17%; JMJD2A Tudor inh: inconclusive

What do the screens show for `Cc1cc(=O)[nH]c(Nc2c(C)n(C)n(-c3ccccc3)c2=O)n1`?
HP1b chromo inh: 15%; BAZ2B block: -5%; Sfp inh: 15%; G9a block: 22%[12.7 µM]; L3MBTL1 block: -2%[11.4 µM]; JMJD2A Tudor inh: 1%

What do the screens show for `Cc1ccc(Cl)cc1-c1ccc(C=Nc2ccc(N3CCOCC3)cc2)o1`?
HP1b chromo inh: inconclusive; BAZ2B block: 28µM*; Sfp inh: inconclusive; G9a block: inconclusive; L3MBTL1 block: inconclusive; JMJD2A Tudor inh: 35µM*

What do the screens show for `Cc1ccc(-c2c(C)n3c4c(=O)n(C)c(=O)n(C)c4nc3n2CCO)cc1`?
HP1b chromo inh: 24%; BAZ2B block: -23%; G9a block: 10%[59 µM]; JMJD2A Tudor inh: -12%

How did COC1=C[C@@H](C)C2CC3OC(=O)C[C@H]4C(C)=C(OC)C(=O)C([C@@]2(C)C1=O)[C@@]34C (stereo partly specified) do in these assays?
Sfp inh: 10%

Results for COc1ccc(CCn2c(C)cc(C(=O)COC(=O)c3cnc(C)cn3)c2C)cc1 ?
HP1b chromo inh: 35%; BAZ2B block: inconclusive; G9a block: 50µM*; L3MBTL1 block: -5%; JMJD2A Tudor inh: -31%

What do the screens show for `COC(=O)c1ccc(/C=C(\C#N)C(=O)NC(C)c2ccccc2)cc1` (stereo unspecified)?
HP1b chromo inh: 12%; BAZ2B block: -3%; Sfp inh: 32µM*; G9a block: 50µM*; L3MBTL1 block: 1%; JMJD2A Tudor inh: -31%

What do the screens show for `Cc1ccnc(NC(=S)NC(=O)c2cccs2)c1`?
HP1b chromo inh: 7%; BAZ2B block: -6%; Sfp inh: 1%; G9a block: -3%; L3MBTL1 block: -2%; JMJD2A Tudor inh: -4%

Results for Cc1cccc(N/N=C2/COC(C)(C)CC2=O)c1 ?
HP1b chromo inh: 9%; BAZ2B block: inconclusive; Sfp inh: -3%; G9a block: 79µM*; L3MBTL1 block: -9%; JMJD2A Tudor inh: -27%

How did CC(C(=O)Nc1ccc(OC(F)(F)F)cc1)N1Cc2ccccc2C1=O (stereo unspecified) do in these assays?
HP1b chromo inh: 27%; BAZ2B block: 2%; G9a block: -8%[59 µM]; JMJD2A Tudor inh: -11%

How did O=c1c2c(nc3cc(-c4ccccc4Cl)[nH]n13)CCS2 do in these assays?
HP1b chromo inh: 26%; BAZ2B block: -6%; Sfp inh: 22µM*; L3MBTL1 block: inconclusive; JMJD2A Tudor inh: -17%

What do the screens show for `Cc1ccccc1OC(C)C(=O)Nc1ccc(S(=O)(=O)Nc2nccs2)cc1` (stereo unspecified)?
HP1b chromo inh: 15%; BAZ2B block: -24%; Sfp inh: 15%; G9a block: 50µM*; JMJD2A Tudor inh: -18%

Results for CN(Cc1ccc(-n2cccn2)cc1)C(=O)c1cnn2c1NC(c1ccco1)CC2C(F)(F)F (stereo unspecified) ?
HP1b chromo inh: 11%; BAZ2B block: -4%; Sfp inh: 20µM*; G9a block: inconclusive; L3MBTL1 block: -26%; JMJD2A Tudor inh: -23%

How did Cn1cnnc1SCC(=O)Nc1sc2c(c1C#N)CCCCC2 do in these assays?
HP1b chromo inh: -18%; BAZ2B block: -29%; Sfp inh: 50µM*; G9a block: 13µM*; L3MBTL1 block: -6%; JMJD2A Tudor inh: -36%

Results for CC1CCn2c(nc3cc(C(=O)NCc4ccc(OC(C)C)cc4)ccc32)C1 (stereo unspecified) ?
HP1b chromo inh: 22%[57 µM]; BAZ2B block: 0%; G9a block: -4%[59 µM]; JMJD2A Tudor inh: -23%

How did COc1ccc2nc(NC(=O)Nc3cccc4ccccc34)sc2c1 do in these assays?
HP1b chromo inh: 75%; BAZ2B block: -13%; Sfp inh: 17%; G9a block: -8%; L3MBTL1 block: -2%; JMJD2A Tudor inh: -25%
